Screening data from PubChem.
In the library only some 9.4% were active in any assay of this set; here they are far more common.
SARS PLP yeast: qHTS of Yeast-based Assay for SARS-CoV PLP | AID 485353, 2010 | Potency, µM (top dose mostly 32.9 µM), hits mostly activators | 0.19% of 330,000 active | S. cerevisiae expressing SARS-CoV PLpro, growth rescue; calls by dose curve; also: nearly all actives have a fitted effect of over 55% in size
Pf growth 96h: Primary qHTS for delayed death inhibitors of the malarial parasite plastid, 96 hour incubation; P. falciparum luciferase reporter growth, 96 h; 6.9% of 320,000 active; AID 504834, 2011; Potency, µM (doses to about 28.7 µM), most hits filed as inhibitors
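Delayed-death screen, second-generation endpoint: infected erythrocytes, 2% hematocrit, 0.05% parasitemia final; 96 hours at 37 C, 5% CO2; luciferase detection reagent; luminescence decrease equals reduced growth.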
AMA1-RON2 inh: qHTS for Inhibitors of AMA1-RON; Towards Development of Antimalarial Drug Lead: Primary Screen. AlphaScreen AMA1-biotinylated RON2 peptide binding. AID 720542, 2013. Potency, µM (top dose mostly 58.2 µM), actives largely listed as inhibitors. Plasmodium falciparum AMA1 (3D7) - RON2 peptide interaction. 0.2% of 360,000 active; also: nearly all actives have a fitted effect of over 45% in size
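AMA1 (3D7) with his tag at 25 nM final met compounds first, then biotinylated RON2 peptide at 25 nM; detection used donor plus acceptor beads, 10 µg/mL apiece, read by AlphaScreen after 30 min at room temperature.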
Pf growth 48h: Primary qHTS for delayed death inhibitors of the malarial parasite plastid, 48 hour incubation | 5.9% of 310,000 active | AID 504832, 2011 | Potency, µM (titrated, usually from 28.7 µM), usual class: inhibitors | P. falciparum luciferase growth in erythrocytes, 48 h
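Luciferase-expressing parasites in RBCs, 2% Hct / 0.1% parasitemia final; RPMI 1640 + 0.5% Albumax; 37 C, 5% CO2, one generation; luminescence read-out, lower signal = inhibition.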
Large screens that a line does not name were inactive. Unless noted, calls follow the shape of the dose curve; as a rule, active = well fitted curve in the direction sought with a large enough effect; inconclusive = small, poorly fitted or top-dose-only effect, or another doubt; inactive = no such curve, though single readings can be large; an effect the other way counts as inactive or inconclusive.

O=C(COC(=O)c1n[nH]c2ccccc12)NCCc1ccc(Cl)cc1	none
O=C(CSc1nc2ncc(Cl)cc2[nH]1)c1c[nH]c2ccccc12	Pf growth 96h 1.9µM, Pf growth 48h 10µM
COc1ccc(-c2c[n+]3c4n2CCCCC4=C(c2ccccc2)C3)cc1	Pf growth 96h 6.57µM, Pf growth 48h inconclusive
CC1C=CCC2C(=O)N(c3cccc(C(=O)N4CCN(c5ccc(F)cc5)CC4)c3)C(=O)C12 (centres undefined)	none (no result: Pf growth 96h)
CCN(CC)CCNC(=O)c1ccc(NC(=O)c2cccc(S(=O)(=O)N3CCCCCC3)c2)cc1	none (no result: SARS PLP yeast, Pf growth 96h, Pf growth 48h)
COCC(C)n1c(SCC(=O)NC2CCCCC2)nc2ccccc2c1=O (centres undefined)	none (no result: SARS PLP yeast, Pf growth 96h, Pf growth 48h)
CCOc1ccc(S(=O)(=O)N2CCCCC2)cc1NC(=O)CCNC(=O)c1ccco1	Pf growth 96h inconclusive, Pf growth 48h 3.29µM
O=S(=O)(c1ccc2ccccc2c1)N1CCC(c2nc(-c3ccncc3)no2)CC1	Pf growth 96h inconclusive, Pf growth 48h 13µM
CCn1c2ccccc2c2cc(NC(C)=O)ccc21	none (no result: Pf growth 48h)
CC1Sc2ccc(S(=O)(=O)CCC(=O)NC3CCCCC3C)cc2NC1=O (centres undefined)	none
COc1ccc(C(=O)NNC(=O)c2ccccc2[N+](=O)[O-])cc1	Pf growth 96h 13µM
CCN(CC)C(=O)C1CCCN(C(=O)Nc2ccc(NC(=O)N3CCCC(C(=O)N(CC)CC)C3)cc2)C1 (centres undefined)	none (no result: Pf growth 96h)
O=C(CCCn1c(SCc2ccccc2F)nc2ccccc2c1=O)NCC1CCCO1 (centres undefined)	Pf growth 48h 6.6µM
CC(C)(C)OC(=O)CC[C@@H](C(=O)N1CCN(C(=O)OC(C)(C)C)CC1)n1cc(C(Cc2ccc(O)cc2)NC(=O)OC(C)(C)C)nn1 (some centres undefined)	Pf growth 96h 4.7µM, Pf growth 48h inconclusive
NC(=O)c1ccc[n+](Cc2ccc(-c3ccccc3)cc2)c1	Pf growth 96h 7.4µM (no result: Pf growth 48h)
COc1ccc(C2CC(c3ccc(Br)cc3)=NN2C(=O)CSC2=NCCS2)cc1 (centres undefined)	Pf growth 96h 4.7µM, Pf growth 48h inconclusive
O=C(Cn1cnc([N+](=O)[O-])c1)c1ccc(Cl)cc1	none
COc1cc(Cl)c(C)cc1NC(=O)CSc1nc2ccccc2o1	Pf growth 96h 10µM
CCC[n+]1c(C)sc2c3c(ccc21)CCCC3	Pf growth 48h inconclusive
CC(C)(C)NC(=O)COC(=O)c1ccc(S(=O)(=O)N2CCCCCC2)cc1	Pf growth 96h inconclusive
O=C(NC1CCCc2ccccc21)C1CCC(CNc2c(N3CCOCC3)c(=O)c2=O)CC1 (centres undefined)	Pf growth 96h 10.4µM
COc1cccc(CN2CCNC(=O)C2CC(=O)NCc2cn3cccc(C)c3n2)c1OC (centres undefined)	none
O=C(NNC(=O)c1ccccc1[N+](=O)[O-])c1ccccc1[N+](=O)[O-]	Pf growth 96h 7.4µM
CC1C(=O)N2CCCc3cc(NC(=O)C(=O)NCCN4CCOCC4)cc1c32 (centres undefined)	none
CCN(CC)Cc1nc2c(c(=O)[nH]1)C(CC)(CC)Cc1ccccc1-2	Pf growth 48h 9.3µM
CC(=O)Nc1ccc(Sc2ccccc2C(=O)O)cn1	Pf growth 96h inconclusive
Cc1ccccc1NC(=O)c1ccc2c(c1)N(C)CCS2	Pf growth 96h 13.1µM
Cn1c(=O)c2c(nc(CN3CCc4ccccc4C3)n2CCCO)n(C)c1=O	none
O=C(O)c1ccc(/C=N/NC(=S)NCCN2CCOCC2)cc1	Pf growth 96h inconclusive
O=C(Nc1cccc2ccccc12)c1ccc(Cn2cc(Cl)cn2)cc1	Pf growth 96h 13.1µM, Pf growth 48h inconclusive
